# Test results: the supplement of paper PMC8728848
# The full list was thinned out, with the strongest signals kept by preference.
# B1: PX14343H-pdi-506-26-506 (Parabacteroides distasonis) (protein)
# chain: QPTGTMTTDSKLTSKESALALTNSAYLKNTVFNKMTPGWGCNTILLLEYMTGKATSENSQSNYKDFQDLLVSDRSLYIEDWWQDCYAGIANCNLALQKLGEFENLDASLVNGYMAEVKFMRALYYFYLVRIFGDVPKITTVQSELGELQVSRAPVKEIYDEIIIPDLLEAEQSDLAFSDHTGRVSMGAVKALLADVYLTYAGYPLQGGKSYYAESAKRSLEVIKSNEYTLFTDYESLRLPSQNNKGEFIYQVQFSLNKRHNESVRIFLPSRSGISAYDLEYGSLIPTKEFVESFEKGDKRTEEKQYFFTNYKGHPSKFSPGAAELEFMDLNGYYIYKFFDQVAVDNTAKSDLNWSVYRYTDVLLMYAEAQVNADGTPNQQSIDIVNQIRGRAGLAPFKQTNASAFLEEVWDQRYFDLCYENKMWFDMLRTRKIRDDKSGEYVDFIGYKTNWGKVYTETQLLFPIPLSERQANPNLTQNQGY
# Assays:
# Assay in all cases: glycan array binding signal (z-score within array); higher = stronger binding
# Conditions in all cases: glycan notation: IUPAC condensed, linker removed
# Fuc(a1-2)Gal(b1-3)GalNAc = target: Fuc(a1-2)Gal(b1-3)GalNAc
# Method in brief: (§1)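 Columns mapping to the same glycan were averaged after glycan names were converted to IUPAC-condensed notation. The data come from 3228 arrays in the Consortium for Functional Glycomics database, limited to those with an available protein sequence. Binding is reported as a within-array Z-score averaged across arrays of one protein sequence and across linkers.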
# [1] = target: Fuc(a1-2)Gal(b1-3)GalNAc(b1-3)Gal
# Method in brief: as §1
# [2] = target: Fuc(a1-2)Gal(b1-3)GlcNAc(b1-3)[Neu5Ac(a2-6)Gal(b1-4)GlcNAc(b1-6)]Gal(b1-4)Glc
# Method in brief: as §1
# [3] = target: Fuc(a1-2)Gal(b1-3)[Fuc(a1-4)]GlcNAc(b1-2)Man(a1-3)[Fuc(a1-2)Gal(b1-3)[Fuc(a1-4)]GlcNAc(b1-2)Man(a1-3)]Man(b1-4)GlcNAc(b1-4)GlcNAc
# Method in brief: as §1
# [4] = target: Fuc(a1-2)Gal(b1-4)GlcNAc(b1-2)Man(a1-3)[Fuc(a1-2)Gal(b1-4)GlcNAc(b1-2)Man(a1-6)]Man(b1-4)GlcNAc(b1-4)GlcNAc
# Method in brief: as §1
# [5] = target: Fuc(a1-2)Gal(b1-4)[Fuc(a1-3)]GlcNAc(b1-3)[Neu5Ac(a2-6)Gal(b1-4)GlcNAc(b1-6)]Gal(b1-4)Glc
# Method in brief: as §1
# [6] = target: Fuc(a1-2)[Gal(a1-3)]Gal(b1-3)GlcNAc(b1-6)GalNAc
# Method in brief: as §1
# [7] = target: Fuc(a1-2)[Gal(a1-3)]Gal(b1-4)GlcNAc(b1-2)Man
# Method in brief: as §1
# [8] = target: Fuc(a1-2)[Gal(a1-3)]Gal(b1-4)GlcNAc(b1-6)GalNAc
# Method in brief: as §1
# [9] = target: Fuc(a1-2)[GalNAc(a1-3)]Gal(b1-3)GlcNAc(b1-2)Man(a1-3)[Fuc(a1-2)[GalNAc(a1-3)]Gal(b1-3)GlcNAc(b1-2)Man(a1-6)]Man(b1-4)GlcNAc(b1-4)[Fuc(a1-6)]GlcNAc
# Method in brief: as §1
# [10] = target: Fuc(a1-2)[GalNAc(a1-3)]Gal(b1-4)GlcNAc
# Method in brief: as §1
# [11] = target: Fuc(a1-2)[GalNAc(a1-3)]Gal(b1-4)GlcNAc(b1-2)Man
# Method in brief: as §1
# [12] = target: Fuc(a1-2)[GalNAc(a1-3)]Gal(b1-4)GlcNAc(b1-2)Man(a1-3)[Fuc(a1-2)[GalNAc(a1-3)]Gal(b1-4)GlcNAc(b1-2)Man(a1-6)]Man(b1-4)GlcNAc(b1-4)GlcNAc
# Method in brief: as §1
# [13] = target: Fuc(a1-2)[GalNAc(a1-3)]Gal(b1-4)GlcNAc(b1-3)GalNAc
# Method in brief: as §1
# [14] = target: Fuc(a1-3)[Gal(b1-4)]GlcNAc(b1-2)Man(a1-3)[Fuc(a1-3)[Gal(b1-4)]GlcNAc(b1-2)Man(a1-6)]Man(b1-4)GlcNAc(b1-4)[Fuc(a1-6)]GlcNAc
# Method in brief: as §1
# [15] = target: Fuc(a1-3)[Gal3S(b1-4)]GlcNAc6S
# Method in brief: as §1
# [16] = target: Gal(a1-3)Gal(b1-3)GlcNAc(b1-2)Man(a1-3)[Gal(a1-3)Gal(b1-3)GlcNAc(b1-2)Man(a1-6)]Man(b1-4)GlcNAc(b1-4)GlcNAc
# Method in brief: as §1
# [17] = target: Gal(a1-3)Gal(b1-4)GlcNAc(b1-2)Man(a1-3)[Gal(a1-3)Gal(b1-4)GlcNAc(b1-2)Man(a1-6)]Man(b1-4)GlcNAc(b1-4)GlcNAc
# Method in brief: as §1
# [18] = target: Gal(a1-4)Gal(b1-4)GlcNAc(b1-2)Man(a1-3)[Gal(a1-4)Gal(b1-4)GlcNAc(b1-2)Man(a1-6)]Man(b1-4)GlcNAc(b1-4)GlcNAc
# Method in brief: as §1
# Gal(b1-2)Gal = target: Gal(b1-2)Gal
# Method in brief: as §1
# [19] = target: Gal(b1-3)GlcNAc(b1-2)Man(a1-3)[Gal(b1-3)GlcNAc(b1-2)Man(a1-6)]Man(b1-4)GlcNAc(b1-4)[Fuc(a1-6)]GlcNAc
# Method in brief: as §1
# [20] = target: Gal(b1-3)GlcNAc(b1-3)Gal(b1-4)GlcNAc(b1-3)Gal(b1-4)GlcNAc(b1-2)[Gal(b1-3)GlcNAc(b1-3)Gal(b1-4)GlcNAc(b1-3)Gal(b1-4)GlcNAc(b1-6)]Man(a1-6)[Gal(b1-3)GlcNAc(b1-3)Gal(b1-4)GlcNAc(b1-3)Gal(b1-4)GlcNAc(b1-2)Man(a1-3)]Man(b1-4)GlcNAc(b1-4)[Fuc(a1-6)]GlcNAc
# Method in brief: as §1
# [21] = target: Gal(b1-3)[Fuc(a1-4)]GlcNAc(b1-2)Man
# Method in brief: as §1
# [22] = target: Gal(b1-3)[Neu5Ac(b2-6)]GalNAc
# Method in brief: as §1
# Gal(b1-4)Gal = target: Gal(b1-4)Gal
# Method in brief: as §1
# [23] = target: Gal(b1-4)GlcNAc(b1-2)Man(a1-6)[Man(a1-3)]Man(b1-4)GlcNAc(b1-4)GlcNAc
# Method in brief: as §1
# [24] = target: Gal(b1-4)GlcNAc(b1-2)[Gal(b1-4)GlcNAc(b1-4)]Man(a1-3)[Gal(b1-4)GlcNAc(b1-2)Man(a1-6)]Man(b1-4)GlcNAc(b1-4)GlcNAc
# Method in brief: as §1
# [25] = target: Gal(b1-4)GlcNAc(b1-2)[Gal(b1-4)GlcNAc(b1-4)]Man(a1-3)[Gal(b1-4)GlcNAc(b1-2)[Gal(b1-4)GlcNAc(b1-6)]Man(a1-6)]Man(b1-4)GlcNAc(b1-4)GlcNAc
# Method in brief: as §1
# [26] = target: Gal(b1-4)GlcNAc(b1-2)[Gal(b1-4)GlcNAc(b1-6)]Man(a1-6)[Gal(b1-4)GlcNAc(b1-2)Man(a1-3)]Man(b1-4)GlcNAc(b1-4)[Fuc(a1-6)]GlcNAc
# Method in brief: as §1
# [27] = target: Gal(b1-4)GlcNAc(b1-3)Gal(b1-3)GlcNAc
# Method in brief: as §1
binder,measurement,setting,value
B1,glycan array binding signal (z-score),Fuc(a1-2)Gal(b1-3)GalNAc,-0.509
same,glycan array binding signal (z-score),[1],-0.373
same,glycan array binding signal (z-score),[2],-0.402
same,glycan array binding signal (z-score),[3],-0.174
same,glycan array binding signal (z-score),[4],3.11
same,glycan array binding signal (z-score),[5],-0.392
same,glycan array binding signal (z-score),[6],-0.255
same,glycan array binding signal (z-score),[7],-0.394
same,glycan array binding signal (z-score),[8],-0.381
same,glycan array binding signal (z-score),[9],-0.391
same,glycan array binding signal (z-score),[10],-0.526
same,glycan array binding signal (z-score),[11],-0.523
same,glycan array binding signal (z-score),[12],4.7
same,glycan array binding signal (z-score),[13],-0.4
same,glycan array binding signal (z-score),[14],2.77
same,glycan array binding signal (z-score),[15],-0.299
same,glycan array binding signal (z-score),[16],3.96
same,glycan array binding signal (z-score),[17],6.89
same,glycan array binding signal (z-score),[18],0.705
same,glycan array binding signal (z-score),Gal(b1-2)Gal,-0.367
same,glycan array binding signal (z-score),[19],0.737
same,glycan array binding signal (z-score),[20],3.2
same,glycan array binding signal (z-score),[21],-0.12
same,glycan array binding signal (z-score),[22],-0.512
same,glycan array binding signal (z-score),Gal(b1-4)Gal,1.08
same,glycan array binding signal (z-score),[23],5.33
same,glycan array binding signal (z-score),[24],0.486
same,glycan array binding signal (z-score),[25],-0.221
same,glycan array binding signal (z-score),[26],0.886
same,glycan array binding signal (z-score),[27],-0.366
